The list is not random: actives were taken first. Their share in the collection is about 1.2%.
RXFP1 antagonist: qHTS Assay for Antagonists of the Relaxin Receptor RXFP1. HEK293-RXFP1, relaxin-stimulated cAMP HTRF, 30 min; active compounds read low. activity change, negative = inhibition, % at 57.5 µM. Relaxin receptor 1 (Homo sapiens), Q9HBX9. actives 0.59% (n = 350,000);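 active = activity change of -60% or lower, but not beyond a set lower limit; inconclusive = change between -60% and -40%, or beyond the set limit; inactive = change above -40%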
Mm-Cpn inhibitor: Inhibitors of TCP-1 ring complex (TRiC) of Methanococcus maripaludis (MmCpn): qHTS; Chaperonin Mm-Cpn (Methanococcus maripaludis); purified Mm-Cpn ATPase, ADP Transcreener TR-FRET; Potency, µM (doses to about 76.9 µM), actives largely listed as inhibitors; actives 0.031% (n = 330,000); AID 504842, 2011; note: nearly all actives have a fitted effect of over 80% in size
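Compound-treated chaperonin, 25 nM final, turns over 10 uM ATP at 37°C for 30 min following a 10 min preincubation; ADP generated competes with ADP-d2 for Eu-cryptate antibody, lowering FRET.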
RXFP1 agonist: qHTS Assay for Agonists of the Relaxin Receptor RXFP1; actives 0.3% (n = 370,000); Potency, µM (titrated, usually from 57.5 µM), hits mostly activators; Relaxin receptor 1 (Homo sapiens), Q9HBX9; HEK293T-RXFP1 cAMP TR-FRET, 30 min; response scale: percent of porcine relaxin response, buffer zero; AID 2676, 2010; note: nearly all actives have a fitted effect of over 60% in size
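HEK293 cells stably expressing RXFP1, treated 30 min at 37C with compounds plus PDE4 inhibitor Ro 20174; cAMP measured by HTRF TR-FRET. Normalized to buffer and 29 nM porcine relaxin; EC50 by Hill fit.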
gsp agonist: qHTS for Agonist of gsp, the Etiologic Mutation Responsible for Fibrous Dysplasia/McCune-Albright Syndrome: qHTS. Potency, µM (titrated, usually from 76.9 µM), hits mostly activators. actives 0.13% (n = 340,000). gsp mutant cells, cAMP HTRF, 30 min. AID 624287, 2012; active = well fitted activation curve with a large enough effect; inconclusive = small, poorly fitted or top-dose-only effect, or another doubt; inactive = no such curve, though single readings can be large or run the other way; cell line not stated here;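 note: phosphodiesterase inhibitor Ro 20-1724 added with compounds to block cAMP breakdown; nearly all actives have a fitted effect of over 60% in size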
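Cells in DMEM/10% FBS with G418 were pretreated with compounds in DMSO plus […] (300 uM stock) for 30 min at 37C. cAMP was measured by HTRF (cAMP-d2 plus anti-cAMP antibody-K) after 30 min at room temperature.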
gsp antag: qHTS for Antagonists of gsp, the Etiologic Mutation Responsible for Fibrous Dysplasia/McCune-Albright Syndrome: qHTS. gsp-mutant cells, cAMP HTRF, 30 min. Potency, µM (series often up to 76.9 µM), usual class: inhibitors. actives 0.4% (n = 340,000). AID 624288, 2012; calls by dose curve; cell line not stated here;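 note: intracellular cAMP measured with PDE inhibitor Ro 20-1724 present during compound exposure; nearly all actives have a fitted effect of over 65% in size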
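Measurement of cellular cAMP by homogeneous time-resolved fluorescence following a 30 min compound exposure at 37C. The PDE inhibitor […] was present throughout; the assay buffer was DPBS with 0.05% BSA and 0.005% Tween 20.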
CCT chaperon mod: High-Throughput Screening for Modulators of Cytosolic Chaperonin Activity; purified chaperonin ATPase assay, HTRF ADP detection, 30 min; AID 651819, 2012; activity change, % (no concentration beside the values), hits read low; actives 0.3% (n = 360,000); in the data active = activity change below about -30%
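ATPase activity: ADP formed was measured by HTRF Transcreener (665/615 nm ratio) after 30 min at 37 deg C with 10 uM ATP. Compounds screened at one 76 uM concentration against 40 or 20 nM TRiC in Tris pH 7.4/KCl/MgCl2/DTT buffer.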
Numbers stand for hits; – = inactive; ? = inconclusive; · = not tested or not shown; ! = a repeat was not active; [ ] = remark or other dose. Unless noted, calls come from the whole dose curve; as a rule, active = well fitted curve in the direction sought with a large enough effect; inconclusive = small, poorly fitted or top-dose-only effect, or another doubt; inactive = no such curve, though single readings can be large; an effect the other way counts as inactive or inconclusive.

SMILES	RXFP1 antagonist	Mm-Cpn inhibitor	RXFP1 agonist	gsp agonist	gsp antag	CCT chaperon mod
CC1CCCCC1NC(=O)CCCCCn1c(=S)[nH]c2ccsc2c1=O (stereo not given)	-73	–	–	–	–	–
Cc1ccccc1C(=O)N1CCC(C(=O)N2CCN(c3ncccn3)CC2)CC1	–	–	–	–	–	–
CCOC(=O)c1c(Nc2ccc(OCC)cc2)nnc(-c2ccccc2)c1-c1ccccc1	·	·	–	·	·	·
O=[N+]([O-])/C=C/c1cn(Cc2ccccc2)c2ccccc12	?	–	–	–	–	–
c1ccc(OCCOCCN2CCN(C(c3ccccc3)c3ccccc3)CC2)cc1	–	–	–	–	–	–
COc1ccccc1N1CCN(C(=O)c2cccc(S(=O)(=O)N3c4ccccc4CC3C)c2)CC1 (stereo not given)	–	·	·	–	32µM	–
Cc1cccc(C)c1NC(=O)CSc1nnc(-c2ccco2)c(-c2ccco2)n1	-67.8	–	–	–[15.4 µM]	–	–
N#CC(C#N)=C1C=C2C=C(N3CCCCC3)CCC2CC1 (stereo not given)	–	–	–	–	39.8µM	–
CC(c1nnnn1C(C)(C)C)N(Cc1cccnc1)Cc1ccccc1Cl (stereo not given)	–	–	–	–	40µM	–
COc1ccccc1CNC(=O)CSc1ncc2c(n1)-c1ccccc1N(Cc1ccc(C)cc1)S2(=O)=O	·	·	–	·	·	·
CCn1c(SCC(=O)Nc2ccc(NC(C)=O)cc2)nc2c1c(=O)n(C)c(=O)n2C	–	–	16µM	–[15.4 µM]	–	–
N#Cc1ccccc1Cn1cc(/C=C/[N+](=O)[O-])c2ccccc21	-65	–	–	–[15.4 µM]	–	–
COc1cc2sc(-c3ccc(S(C)(=O)=O)cc3)c(C(=O)NCc3ccc(C)o3)c2cc1OC	·	50µM	·	·	–	–
CN(c1ccc(O)cc1)c1nc(O)c(C2=c3ccccc3=NC2=O)s1	–	·	·	–	14µM	–
COc1ccc(CC(=O)NCC(c2cccs2)S(=O)(=O)c2ccc(C)cc2)cc1 (stereo not given)	·	·	–	·	·	·
COc1cc(C)ccc1OCC(=O)OCC(=O)c1[nH]c(C)c(C(C)=O)c1C	–	–	·	–[15.4 µM]	–	–
COc1cc(C(=O)Nc2cccc(-c3nnc(-c4ccco4)o3)c2)ccc1OC(C)=O	-65	–	–	–[15.4 µM]	–	–
CC(=O)Nc1cccc(NC(=O)c2cccc(Cl)c2)c1	·	·	·	·	·	–
C=C(C)C(=O)Oc1ccc(N=Nc2ccc(C)cc2)ccc1=O	-70	·	·	–[15.4 µM]	–	–
CC(C)(C)C(=O)COC(=O)c1cc(-c2ccncc2)nc2ccccc12	-67	–	–	–[15.4 µM]	–	–
O=C(Nc1ccccc1N1CCN(C(=O)c2ccccc2)CC1)c1ccc(Cl)cc1	–	–	–	–	?	–
COc1cc2sc(-c3ccc(S(C)(=O)=O)cc3)c(C(=O)NCCCCO)c2cc1OC	·	–	·	·	–	–
Cc1cc(C=O)c(C)n1-c1ccc(Oc2ccc([N+](=O)[O-])cn2)cc1	–	–	–	–	–	–
COc1ccc(CCC(=O)NCc2nc3cccnc3n2Cc2ccc(F)cc2)cc1	–	·	–	·	·	·
O=C(c1ccc2nc(-c3ccco3)c(-c3ccco3)nc2c1)N1CCN(c2ccccc2)CC1	–	–	–	–	–	–
O=C(CCc1ccccc1)NCCc1csc(-c2cccc(F)c2)n1	–	·	–	·	·	·
CCS(=O)(=O)c1ncc(Cl)c(C(=O)N2CCN(c3ccc(OC)cc3)CC2)n1	?	·	–	·	·	·

Screens deposited in PubChem by National Center for Advancing Translational Sciences (NCATS).
